Ba/F3 V617F tox: reduced viability of JAK2V617F-dependent Ba/F3 cells, primary screen, JAK2V617F inhibitor project, cell-based, Ba/F3 EpoR-JAK2V617F, luminescence. ATP luminescence. AID 1446, 2008. inhibition, % at 5.6 µM. hit rate 1.1% among 220,000;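 active = inhibition above the campaign mean plus 3 SD over all tested compounds, cut at about 24% in these data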;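 also: cytokine-independent growth of Ba/F3 cells driven by EpoR plus mutant JAK2; 0% = DMSO-treated cells and 100% = JAK inhibitor I control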
BaF3 parental: parental Ba/F3 cell viability inhibition, counter-screen for JAK2V617F inhibitor project, murine pro-B, CellTiter-Glo luminescence; CellTiter-Glo ATP luminescence; inhibition, % at 5.6 µM; hit rate 1.1% among 220,000;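 active = inhibition above a per-campaign cutoff, the mean inhibition of all tested compounds plus 3 SD, cut at about 27% in these data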;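 also: 0% = DMSO wells and 100% = JAK Inhibitor I control wells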
IEC-6 tox: cytotoxicity in IEC-6 intestinal epithelial cells, primary screen, cytotoxicity control for KLF5 inhibitor project, cell-based, luminescence. AID 1825, 2009. IEC-6 cytotoxicity, luminescence viability. hit rate 0.78% among 290,000. inhibition, % at 5 µM; in the data active = inhibition above about 22%;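 also: 0% = plate median of test compound wells and 100% = cytotoxic reference compound wells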
KLF5 inh: KLF5 expression inhibitors, primary screen, DLD-1 cells, luminescence; inhibition, % at 5 µM; DLD-1 KLF5 promoter-luciferase reporter; hit rate 0.23% among 290,000;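 active = inhibition above a per-plate limit of that plate's mean compound inhibition plus 3 SD, cut at about 60% in these data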;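 also: 0% = DMSO wells and 100% = LY294002 at 200 µM; higher means less KLF5 promoter-driven luciferase light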
APP 5UTR inh: inhibitors of APP translation via 5'UTR reporter, primary screen, APP 5'UTR luciferase, SH-SY5Y cells; hit rate 0.82% among 190,000; AID 1285, 2008; SH-SY5Y APP 5'UTR-luciferase reporter, luminescence; inhibition, % at 2 µM;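 active = inhibition above a set limit, derived from the sample mean plus 3 SD, cut at about 45% in these data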
Numbers without * were called inactive; . = no result shown. The list is not random: actives were taken first. Their share in the collection is about 1.9%.

SMILES	Ba/F3 V617F tox	BaF3 parental	IEC-6 tox	KLF5 inh	APP 5UTR inh
CC(=O)Nc1ccc(N2C(C(C)=O)=NN(c3ccccc3)C2c2cccs2)cc1 (stereo unspecified)	-1	8	-1	-46	-1
CC(=O)NC1=C(N(C)C2CCS(=O)(=O)C2)C(=O)c2ccccc2C1=O (stereo unspecified)	1	10	0	-43	2
Cc1cc(NC(=O)NC2(C(F)(F)F)Oc3ccc(Cl)cc3O2)no1 (stereo unspecified)	51*	28*	4	-17	38
O=C(Nc1ccc(Cl)c(Cl)c1)Nc1cc(C(=O)NC2CC2)ccc1Cl	-3	6	-3	-12	7
CCOc1ccc(-c2cc(C(=O)NN)[nH]n2)cc1	1	6	-1	-86	-18
Cc1c(CC(=O)NCCCO)c(=O)oc2cc3c(cc12)CCC(C)(C)O3	.	.	-7	-6	.
CCC(C)[C@H](NC(=O)C1CC(=O)N(c2ccc3c(c2)OCO3)C1)C(=O)NC1CCCCC1 (stereo partly specified)	.	.	2	-12	.
O=C(c1ccc2nc(Cc3ccccc3F)oc2c1)N1CC[C@H](O)C1	.	.	4	-59	.
O=C(NC(Cc1ccccc1)C(=O)O)/C(=C/c1ccc(Cl)cc1)NC(=O)c1ccccc1 (stereo unspecified)	1	37*	-5	11	-1
Cc1csc2ncnc(NCCc3ccccn3)c12	37*	77*	-2	-27	-20
COc1cccc(CNC(=O)CSc2nc3ccc(C)cc3[nH]2)c1	.	.	3	-6	.
Cc1cc(NC(=O)COC(=O)c2ccc(S(=O)(=O)N3CCCc4ccccc43)cc2)no1	63*	49*	2	63*	92*
CC(C)(C)c1nnc(N/N=C/c2cc(Br)ccc2O)n(N)c1=O	0	1	-3	9	80*
O=S(=O)(Nc1ccc(-c2csc(-c3ccccc3)n2)cc1)c1ccc(F)cc1	3	0	1	-33	4
CC1CCN(S(=O)(=O)c2cn(CC(=O)N3CCN(c4cccc(C(F)(F)F)c4)CC3)cn2)CC1	.	.	2	-18	.
Cc1[nH]n(-c2nc(-c3ccc(Cl)cc3)cs2)c(=O)c1N=Nc1ccc(O)cc1	2	6	-2	3	54*
CCCN1CCC(=NNc2ccc(S(=O)(=O)N(CC)CC)cc2[N+](=O)[O-])CC1	2	11	-1	-4	53*
CN1\C(=C/C=C/C=C/C=[N+](C)C)C(C)(C)c2ccccc21	38*	33*	-7	-14	10
O=C(NNC(=O)c1ccc(SCC2CCCO2)c([N+](=O)[O-])c1)c1ccc(F)cc1 (stereo unspecified)	3	9	2	12	1
Cc1nc2oc3c(NCc4ccccc4)ncnc3c2c2c1COC(C)(C)C2	-4	1	-3	5	0
O=C(CCn1c(=S)oc2ccccc21)NC1CCCCCC1	0	-4	-2	-3	.
Cc1ccc2nc(SCC(=O)NCc3ccco3)[nH]c2c1	-3	0	1	-5	51*
CCN(CC)c1ccc(/C=N/Nc2nc(C)cc(=O)[nH]2)c(O)c1	5	7	-1	-4	85*
O=C(Oc1nsnc1N1CCOCC1)c1ccccc1	1	6	2	-13	53*
CCOC(=O)C1=C(CNCc2ccc(C)cc2)NC(=O)NC1c1ccc(OC)cc1 (stereo unspecified)	52*	28*	16	11	1
SMILES	Ba/F3 V617F tox	BaF3 parental	IEC-6 tox	KLF5 inh	APP 5UTR inh
Cc1ccc(/C=N/NC(=O)c2csc3c2CCCC3)cc1	0	0	1	-75	90*
C/C(CC(=O)Nc1cccc(C(F)(F)F)c1)=N\NC(=O)C1CCCCC1	-4	0	-4	-20	-6
Cc1ccc[n+](CC(=O)/C=C2\N(C)c3ccccc3C2(C)C)c1	51*	54*	6	6	15
Cc1nn(C)c(C)c1CN(C)S(=O)(=O)c1ccc2ccccc2c1	46*	46*	14	-23	47*
O=c1c2ccc(Cl)cc2nc(-c2cccc(C(F)(F)F)c2)n1O	60*	56*	-6	40	-5
COc1ccc(CNC(=O)CSc2nnc(-c3cccnc3)n2N)cc1	6	82*	0	5	0
C/C(=N\NC(=O)c1nnn(-c2nonc2N)c1CN(C)c1ccccc1)c1ccccn1	.	.	38*	62*	.
CCOC(=O)C1=C(O)/C(=C\c2ccc(CNC(=O)C(=O)Nc3ccc(C)c(C)c3)o2)N=C1C	-4	2	-1	-27	4
FC(F)(F)c1ccc(-n2cnc3ccccc32)nc1	.	.	3	-47	.
CCc1ccc(NC(=O)CSC2=C(C#N)C(c3ccco3)C3=C(CCCC3=O)N2)cc1 (stereo unspecified)	-7	-1	-1	-30	-22
CSc1nc(-c2ccccc2)nc(NC(=O)C(C)C)c1C(C)=O	-4	3	2	-35	54*
Cc1cccc(NC(=O)c2cc(-c3cccnc3)nc3c(C)cccc23)n1	.	.	3	-2	.
Cc1ccc(C2(c3ccc(C)cc3)CC2C(=O)Nc2ccc([N+](=O)[O-])cc2O)cc1 (stereo unspecified)	4	5	-4	3	5
CC[N+]1(CC)CC2=Cc3c(ccc4ccccc34)C(C)C2C1 (stereo unspecified)	63*	54*	2	-26	.
CCc1ccc2nc(N=C(N)N)nc(C)c2c1	50*	45*	8	22	-14
CN(C)c1cccc(C(=O)N2CCCC(C(=O)c3cc(F)ccc3F)C2)c1 (stereo unspecified)	-1	1	-1	-9	12
O=C(Oc1c(CN2CCOCC2)cc(Cl)c2cccnc12)c1cccs1	1	3	16	8	27
COc1cccc(C(=O)Nc2ccc(F)cc2F)c1	4	10	-2	-65	-32
COc1ccc(-c2cc(=O)oc3c(C)c(OC(C)C(=O)NCc4ccccn4)ccc23)cc1 (stereo unspecified)	.	.	-1	-18	.
CCn1c(=N)n(CC(=O)C(C)(C)C)c2ccccc21	-5	-2	0	-13	64*
Cc1ccc2[nH]c3c(N4CCCCCC4)ncnc3c2c1	46*	48*	7	-41	-3
CN1/C(=C\C(=O)CN2C(=O)NC3(CCCCCC3)C2=O)C(C)(C)c2ccccc21	41*	46*	2	-28	16
CC(NC(=O)c1ccc(C23CC4CC(CC(C4)C2)C3)cc1)C(=O)O (stereo unspecified)	0	7	5	-45	-10
Cc1ccccc1N=Nc1ccc(O)c2ncccc12	3	1	-2	-6	77*
COc1ccc(NC(=O)c2oc3ccccc3c2NC(=O)c2ccco2)c(OC)c1	1	3	4	1	-8
Cc1cc(C2=NNC(=NC3CC3)SC2)c(C)n1-c1ccccc1	-2	3	0	21	76*
CCC(CC)C(=O)c1c[nH]c(C(=O)O)c1	4	1	10	-4	-1

Screening data: PubChem, several laboratories
